Bioassay records: PubChem, NMMLSC
Most compounds without a hit are left out; they make up all but 0.92% or so of the library.
CIT2 TOR yeast: yeast TOR pathway CIT2-GFP modulation; S. cerevisiae CIT2-GFP strain, flow cytometry, 3 h; 100 means same as DMSO wells; GFP response vs DMSO, % at 10 µM; actives 0.065% (n = 320,000); AID 2029;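 active = GFP response relative to DMSO above a set limit, near the screen mean plus 3 SD, cut at about 150% in these data; inconclusive = Fewer than 70 cells measured for a yeast strain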;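 also: ratio of well median GFP fluorescence to mean of DMSO wells on the plate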
LAP4 TOR yeast: alters LAP4-GFP fluorescence in TOR pathway yeast screen | GFP response vs DMSO, % at 10 µM | S. cerevisiae LAP4-GFP multiplex, flow cytometry GFP, 3 h; median GFP as percent of DMSO wells | actives 0.34% (n = 320,000);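 active = GFP response vs DMSO above a set limit, about the screen mean plus 3 SD, cut at about 150% in these data; inconclusive = under 70 cell events counted for the yeast strain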
MEP2-GFP yeast: yeast TOR pathway MEP2-GFP modulation | GFP response vs DMSO, % at 10 µM | AID 2016 | S. cerevisiae MEP2-GFP strain, flow cytometry GFP, 3 h; 100% = DMSO control level | actives 0.51% (n = 330,000);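 active = GFP response versus DMSO above a set limit, roughly screen mean plus 3 SD, cut at about 180% in these data; inconclusive = fewer than 70 cells counted for a yeast strain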;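 also: median GFP fluorescence of the barcode-gated MEP2-GFP cells per well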
AGP1 TOR yeast: alters AGP1-GFP fluorescence in TOR pathway yeast screen; S. cerevisiae AGP1-GFP multiplex flow cytometry, 3 h; GFP as percent of DMSO wells; GFP response vs DMSO, % at 10 µM; actives 0.02% (n = 320,000); AID 2066;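 active = GFP response relative to DMSO above a set limit, near screen average plus 3 SD, cut at about 150% in these data; inconclusive = fewer than 70 cells counted for the yeast strain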;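 also: median GFP channel fluorescence of the gated AGP1 strain per well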
RPL19A-GFP yeast: alters RPL19A-GFP fluorescence in TOR pathway yeast screen | S. cerevisiae RPL19A-GFP strain, flow cytometry, 3 h; active compounds read low | percent response vs DMSO, % at 10 µM | AID 2025 | actives 0.3% (n = 330,000);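 active = percent response vs DMSO below 50%; inconclusive = fewer than 70 events counted for the yeast strain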;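 also: median channel GFP fluorescence of the barcoded RPL19A-GFP strain; ratio of sample median GFP to plate DMSO average so 100% = DMSO; lower means less RPL19A-GFP as with rapamycin TOR inhibition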
An asterisk follows results filed as active; i = inactive; ? = inconclusive; · = no result shown; + = active, no number; [ ] = remark or other dose.

SMILES	CIT2 TOR yeast	LAP4 TOR yeast	MEP2-GFP yeast	AGP1 TOR yeast	RPL19A-GFP yeast
COc1ccc([C@H]2CC(=O)C=C(c3ccc4ncccc4c3)C2)cc1	84.1	122.6	90.7	71.2	95.0
CCCCC[C@H]1CN(CCCC)C(=O)[C@@H]1CC(=O)NCc1ccc(OC)cc1	65.6	106.4	88.8	73.8	91.4
O=C(O)CCC(=O)N1CCc2cc(S(=O)(=O)NCc3cccs3)ccc21	108.5	98.2	109.5	105.2	104.0
O=C(CSc1nnc(C2COc3ccccc3O2)o1)N1CCCC1 (configuration not stated)	146.5	172.5*	445.2*	157.8*	73.7
CSc1cccc(NC(=O)C2CCCN(S(=O)(=O)c3cccs3)C2)c1 (configuration not stated)	?	?	?	?	16.1*[may fluoresce violet]
O=C(COc1cccnc1[N+](=O)[O-])Nc1ccc(Cl)c(S(=O)(=O)N2CCOCC2)c1	95.0	108.0	96.6	101.8	93.8
CCCn1cc(S(=O)(=O)CC(=O)Nc2ccc(OC)cc2OC)c2ccccc21	93.1	100.3	103.9	98.7	98.3
CC(C)=NOC(=O)c1c(C)noc1-c1snnc1C	?	112.7	603.0*[may fluoresce violet]	21.5	56.1
CCCc1cc(=O)oc2c3c(c(Cl)cc12)OCN(CCCO)C3	?	63.1	885.5*[may fluoresce violet]	?	19.7*[may fluoresce violet]
CCOC(=O)CC1C(=O)NCCN1S(=O)(=O)c1ccc(NC(C)=O)cc1 (configuration not stated)	150.4*[may fluoresce green]	103.1	110.7	112.4	92.3
O=c1c2c([N+](=O)[O-])cc([N+](=O)[O-])cc2sn1Cc1ccccc1	99.0	107.4	99.8	100.7	98.7
N=c1oc2cc(O)ccc2cc1C(=O)Nc1ccc(Cl)cc1	?	75.9	227.0*[may fluoresce violet]	?	37.8*[may fluoresce violet]
COC(=O)Cc1n[nH]c(=O)c2ccccc12	?	75.5	299.3*[may fluoresce violet]	?	61.0
Cn1c(CCC(=O)OCC(=O)NCC(F)(F)F)nc(=O)c2ccccc21	?	110.8	188.6*[may fluoresce violet]	?	18.8*[may fluoresce violet]
CC(=O)N/C(N)=N/c1nc2cc(C)ccc2o1	?	70.0	?	?	18.8*[may fluoresce violet]
Cc1nn(C)c(C(=O)Sc2cccc(Cl)c2)c1[N+](=O)[O-]	102.7	154.2*	97.4	109.9	107.1
Cc1cc(N2CCN(Cc3cn(C)nc3-c3ccccc3F)CC2)cc(C)n1	106.2	98.7	99.4	102.0	101.0
S=C(Sc1ccc(Cl)cc1)Sc1ccc(Cl)cc1	111.6	150.1*	97.9	113.9	91.2
COc1ccccc1CNC(=O)c1cnccn1	?	102.7	185.6*[may fluoresce violet]	?	29.2*[may fluoresce violet]
Cc1cc(C)c(C)c(S(=O)(=O)N2CCN(C(=O)C3CSC4(C)CCC(=O)N34)CC2)c1C (configuration not stated)	92.1	110.9	100.4	107.3	100.2
CC(=O)c1ccccc1NC(=O)COC(=O)c1ccccc1NC(=O)c1ccccc1	720.1*[may fluoresce green]	986.4*[may fluoresce green]	+[may fluoresce green]	224.5*[may fluoresce green]	249.4
CCOc1ccccc1C(=O)N(C)Cc1cc2cc(OC)ccc2[nH]c1=O	?	97.9	183.7*[may fluoresce violet]	?	50.2
CCOC(=O)N1CCN(CC(O)COc2c(C)cc(C)cc2C)CC1 (configuration not stated)	94.5	94.0	105.0	93.4	109.4
O=S(=O)(NC1=NCCCCC1)c1ccc2sc(NS(=O)(=O)c3ccc4ccccc4c3)nc2c1	?	83.1	243.2*[may fluoresce violet]	22.0	40.7*[may fluoresce violet]
O=C(c1ccc([N+](=O)[O-])s1)N1CCN(c2ccccn2)CC1	101.6	103.9	105.0	110.0	105.2
SMILES	CIT2 TOR yeast	LAP4 TOR yeast	MEP2-GFP yeast	AGP1 TOR yeast	RPL19A-GFP yeast
COc1ccccc1NC(=O)CC1C(=O)NCCN1C(=O)Nc1ccc(Cl)c(Cl)c1 (configuration not stated)	?	86.6	470.1*[may fluoresce violet]	21.7	67.5
COC(=O)c1cc2c(=O)c3ccccc3oc2nc1/C=C/N(C)C	?	189.9*[may fluoresce violet]	571.8*[may fluoresce violet]	38.1	114.7
Cc1nc2ncnn2c(C)c1CCC(=O)NCc1ccccc1	101.5	98.8	100.6	101.6	100.1
O=C(CN1CCCCCC1)NN(Cc1ccccc1)c1ccccc1	113.0	116.8	127.2	79.0	96.6
Cc1nn(C)c(C(=O)Sc2ccccc2)c1[N+](=O)[O-]	96.5	129.1	99.1	109.7	101.2
CCn1nnc(NC(=O)C(C)Oc2ccc(Cl)cc2Cl)n1 (configuration not stated)	104.7	107.6	102.3	106.5	99.4
COc1ccsc1C(=O)NCCN1CCOCC1	167.5*[may fluoresce green]	108.2	109.4	123.0	93.8
CCCCn1nc(-c2ccccc2)c2nc3ccccc3nc21	?	92.7	426.1*[may fluoresce violet]	?	16.9*[may fluoresce violet]
Cn1c(CSc2nc3ccccc3s2)nnc1SCC(=O)NCc1cccnc1	?	118.7	588.4*[may fluoresce violet]	?	42.5*[may fluoresce violet]
CCN(CC)c1ccc2c(c1)oc(=O)c1c(Cl)cc(=O)oc12	?	105.4	167.2	?	16.3*[may fluoresce violet]
N#C/C(=C\c1c(N2CCCCCC2)nc2ccccn2c1=O)C(N)=O	108.9	94.5	103.7	100.1	101.9
O=C(N/N=C/c1ccncc1)c1ccccc1	95.8	89.0	96.8	91.1	90.3
Cc1ccc(C(=O)CCC(=O)Nc2ccccc2F)cc1	101.2	101.3	110.6	98.9	101.7
COc1ccc(C2=NN(C(=O)CSc3cn(C)c4ccccc34)C(c3ccc(OC)cc3)C2)cc1 (configuration not stated)	99.4	106.9	102.4	103.5	100.5
O=C(CCCc1nc(-c2ccc(Cl)cc2)no1)N1CCOCC1	?	105.5	305.3*[may fluoresce violet]	?	16.9*[may fluoresce violet]
COC(=O)c1cc2c(=O)c3ccccc3oc2nc1C	93.5	91.4	100.0	87.0	94.5
CCOC(=O)Cc1csc(NC(=O)CSc2nnc(-c3ccc(F)cc3)o2)n1	104.3	110.6	108.4	102.4	100.6
CC(=O)c1cccc(NC(=O)C(=O)c2cn(CC(=O)N3CCCCC3)c3ccccc23)c1	98.1	103.1	99.6	99.1	95.6
Cc1ccc(N/C=C/C(=O)c2ccco2)c(O)c1	?	104.3	307.4*[may fluoresce violet]	22.8	55.3
CCCCS(=O)(=O)NC1=NCN(CCO)CN1	?	75.4	302.8*[may fluoresce violet]	?	61.2
Cc1cc(C)c2nc(N3C(=O)C(O)=C(C(=O)c4ccco4)C3c3ccco3)sc2c1 (configuration not stated)	?	89.2	315.3*[may fluoresce violet]	?	52.3
COc1ccc2nc(SCC(=O)Nc3ccc4sc(C)nc4c3)c(C#N)cc2c1	105.6	82.8	95.8	99.5	100.7
Cc1ccc(NC(=O)COC(=O)c2cccc3c(=O)c(C)c(-c4ccccc4)oc23)cc1	91.7	120.6	113.2	101.2	102.1
